Each structure is given as a SMILES string. Hit rate of the full screen: of about 130,000 compounds, about 1,200 (0.92%) were called active. A call without a number means that no potency is given here. Roughly 3% stayed inconclusive and do not appear here. For the sample, actives were picked, then their nearest neighbours and some compounds at random. Values without a mark were called inactive. The call rests on the fitted dose curve; in most records, active means well fitted cell-killing curve with a large enough effect; inconclusive means small, poorly fitted or top-dose-only effect; inactive means no such curve, though single readings can be large or run the other way.
Potency means the concentration at half of the fitted maximal effect.

The nature of the test: qHTS Screen for Compounds that Selectively Target Cancer Cells with p53 Mutations: Cytotoxicity of p53ts Cells at the Permissive Temperature. Further: nearly all actives have a fitted effect of over 55% in size. The note with it: H1299-p53A138V at 32C, ATP luminescence viability, 24 h; series mostly up to 46.1 µM. The source says: NIH Chemical Genomics Center [NCGC] NIH Molecular Libraries Screening Centers Network [MLSCN] MLSCN Grant: 1 X01 MH079844-01 Assay Submitter (PI): Dr. SUN, YI, University of Michigan NCGC Assay Overview: Synthetic Lethal Screen for Compounds to Kill Cancer Cells with p53 Mutation. Tumor suppressor gene p53 serves as a major cellular barrier against tumorigenesis. […] The goal of this screening is to identify small molecule probes that selectively kill cancer cells with mutations in p53. This screening was carried out using two lines of H1299 lung cancer cells. The H1299-p53 A138V line express a temperature sensitive p53 mutant (p53ts) in which the mutant p53 protein (A138V) is in the mutant confirmation when grown at 39C (the nonpermissive temperature) and in the wild type conformation when grown at 32C (the permissive temperature). A H1299-neo line (p53 null) grown at both 39C and 32C were used as counter-screens to filter out false positive associated with temperature shifting. The small molecular compounds that selectively target mutant p53-containing cancer cells were selected as candidate probes for further study. A cytotoxicity assay based on the measurement of ATP contents in cells was used in this screen. Concentration-responses of all the compounds in the library collection were determined in qHTS using the cell lines and temperature conditions as above.
NCGC Assay Protocol Summary: Both the H1299-p53A138V and H1299-neo cell lines were provided by Dr.Yi Sun, a PI at the University Michigan. The cells were maintained and cultured at 37C. The resuspended frozen cells were used to plate the cells in the 1536-well assay plates at a density of 600 cells per well in 5 ul medium. The assay plates with the cells were incubated at 37C for 16 to 30 hours before the experiments. The library compounds in DMSO solution were added to the cells in assay plates and incubated 24 hours at 39C (for mutant p53 conformation) or 32C (for normal p53 conformation as control). An ATP_lite assay kit (PerkinElmer) was used to determine the cell viability. Tomaxifen (100uM) was used as the positive control for cell killing. Data were normalized to the controls for basal activity (DMSO only) and 100% killing (100uM tamoxifen). AC50 values were determined from concentration-response data modeled with the standard Hill equation. P53 assay protocol: 1. Reagent; 5 uL H1299-p53A138V or H1299-neo cell cells/well 2. Time; overnight; 37C incubation 3. Compounds; 23 nL; 5.9 nM to 46 uM 4. Controls; 23 nL; Tamoxifen 100 uM 5. Time; 24 hr; 37C incubation 6. Reagent; 3 uL; ATP_Lite reagent 7. Time; 20 min; Room Temperature 8. Detection; Luminescence; Viewlux plate reader Keywords: p53, synthetic lethal, cancer, cell viability, cytotoxicity, H1299 cell line, luminescence, MLSMR, MLSCN, NIH Roadmap, qHTS, NCGC
Background: Quantitative high-throughput screening tests each substance at several concentrations.
As for `COc1ccc(OC)c(-c2noc(N3CCN(c4cc(Cl)ccc4C)CC3)n2)c1`, the Potency result was “inactive”.

Take `COc1ccc(-n2c(=O)c3c(c4cc(OC)ccc4n3C)n(Cc3cccc(C)c3)c2=O)cc1`: the Potency entry is “inactive”.

Turning to `O=C1N(Cc2ccccc2)c2ccc(Cl)cc2C1(O)c1c[nH]c2ccccc12` (stereo unspecified), the Potency entry is “inactive”.

For the compound `COc1ccc(-c2nc(-c3ccccc3)no2)c(OC)c1`, the Potency is 5.01 µM (active).

`NC(=O)c1ccccc1NC(=O)c1ccccc1F`: the Potency entry was “inactive”.

Consider `c1c2c(cc3sc(N4CCCCC4)nc13)OCCO2`, for which the Potency was 1.26 µM (active).

Turning to `CCN(C(=O)Cn1c(=O)nc(-c2ccccc2)c2cc(Cl)ccc21)c1cccc(C)c1`, the Potency result is “inactive”.

`COc1ccc(S(=O)(=O)NCC(c2ccc(N(C)C)cc2)N2CCc3ccccc32)cc1OC` (stereo unspecified): the Potency result was “inactive”.

Regarding `COc1ccc(C2CC(=O)N(Cc3ccccc3C)c3c2c(C)nn3-c2nc(C)cc(C)n2)c(OC)c1` (stereo unspecified), the Potency result is “inactive”.

As to `CC1CCc2noc(NC(=O)c3ccc([N+](=O)[O-])cc3)c2C1` (stereo unspecified), the Potency result was “inactive”.

On to `Cc1ccsc1C(=O)OCC(=O)c1cc(C)n(CC2CCCO2)c1C` (stereo unspecified), for which the Potency is 5.01 µM (active).

For `Cc1cc(=O)c2cc(C(=O)Nc3cccc(C)c3C)ccc2[nH]1`, the Potency result is “inactive”.

On to `CCOc1ccc(C(=O)c2cn(Cc3ccccc3OC)c3ccc(F)cc3c2=O)cc1`, for which the Potency result is “inactive”.

With `COc1ccc(C(=O)Nc2onc3c2CCCC3)cc1`, the Potency was 10 µM (active).

Turning to `CCOc1cc(C(=O)Nc2ncccn2)cc(OCC)c1OCC`, the Potency entry is “inactive”.

Take `CCCCOc1ccc(NC(=O)c2cc3c(n(-c4ccc(Cl)cc4)c2=O)CCCC3=O)cc1`: the Potency entry was “inactive”.

Regarding `COc1ccc(C2=NC3(CCCCC3)N(CC(=O)Nc3ccc(C(C)C)cc3)C2=O)cc1`, the Potency result was “inactive”.

Consider `O=C(Nc1nnc(S(=O)(=O)N2CCCCCC2)s1)c1cccc(Br)c1`, for which the Potency entry is “inactive”.

On to `O=C(NC1CCCCC1)c1ccc(Cn2c(SCc3ccccc3)nc3cccnc32)cc1`, for which the Potency entry was “inactive”.

`COc1ccc(C(=O)Nc2nncs2)c(OC)c1`: the Potency entry was “inactive”.

For the compound `CCc1ccc2oc(-c3ccc(C)c(NC(=O)/C=C/c4ccco4)c3)nc2c1`, the Potency result is “inactive”.

For `Cn1c(=O)c(C(=O)O)nn(-c2ccccc2)c1=O`, the Potency result was “inactive”.

As for `COc1ccc(C(CCN(Cc2ccc(OC)c(OC)c2)C(=O)CCl)c2ccccc2)cc1` (stereo unspecified), the Potency was 5.01 µM (active).

On to `CCOC(=O)c1cc2c(=O)n3ccccc3nc2n(CC2CCCO2)c1=NC(=O)c1ccccc1Br` (stereo unspecified), for which the Potency entry is “inactive”.

Turning to `CCOC(=O)c1cccc(NS(=O)(=O)c2cc(-c3cnc(C)o3)ccc2OC)c1`, the Potency entry was “inactive”.

As for `COc1ccc(-c2cc(-c3nc(-c4cc(OC)c(OC)c(OC)c4)no3)[nH]n2)c(OC)c1`, the Potency result was “inactive”.

In the case of `O=c1oc2cc(O)ccc2cc1-c1ccc(F)cc1`, the Potency result is “inactive”.

Take `O=C(Nc1ncccn1)c1cccs1`: the Potency entry is “inactive”.

Consider `Cc1ccc(NC(=O)CSc2nc3c([nH]c4ccccc43)c(=O)n2-c2ccccc2)c(C)c1`, for which the Potency result was “inactive”.

For `CCOC(=O)c1cc(-c2ccccc2)n(CCC(=O)Nc2ccccc2CC)c1C`, the Potency result was “inactive”.

Consider `CCn1c(=O)c2cc(C(=O)NCCc3ccc(Cl)cc3)sc2c2ccccc21`, for which the Potency entry was “inactive”.

For the compound `COc1ccc(N2C(=O)CSC23C(=O)N(Cc2cccc(F)c2)c2ccccc23)cc1Cl` (stereo unspecified), the Potency result was “inactive”.

Turning to `CC(C)c1nc(-c2ccccn2)no1`, the Potency result is “inactive”.

For `c1csc(-c2nc(-c3ccncc3)no2)c1`, the Potency entry is “inactive”.

`COc1ccccc1N1CCN(C2C(=O)c3ccccc3N2C(C)=O)CC1` (stereo unspecified): the Potency entry was “inactive”.

As to `c1ccc(-c2nc(NCc3ccco3)c3ccccc3n2)cc1`, the Potency result is “inactive”.

In the case of `CC(=O)c1cccc(NC(=O)c2nc(-c3ccccc3)n(-c3cccc(C)c3)n2)c1`, the Potency entry is “inactive”.

Turning to `COc1cc(NC(=O)CCn2nc(C)cc2C)cc(OC)c1OC`, the Potency entry was “inactive”.

With `COc1ccc(CNC(=O)c2ccc3c(O)c(S(=O)(=O)c4ccccc4)c(=O)[nH]c3c2)cc1`, the Potency result was “inactive”.

As for `COC(=O)c1ccccc1NC(=O)Cn1c(=O)cc(C)c2c(C)nn(-c3cccc(Cl)c3C)c21`, the Potency entry is “inactive”.

For the compound `CCOc1ccc(NC(=O)Nc2cc(C)on2)cc1`, the Potency entry is “inactive”.

With `COc1ccc(NC(=O)c2c(C)oc3c2CCCC3)cc1`, the Potency result is “inactive”.

On to `Cc1ccccc1NC(=O)c1ccccc1`, for which the Potency result is “inactive”.

`OCCCN1c2ccccc2Nc2nnc(-c3ccccc3)cc21`: the Potency is 12.6 µM (active).

As for `Cc1ccc2nc(COc3cccc(NC(=O)Nc4ccc(C)c(Cl)c4)c3)cc(=O)n2c1`, the Potency entry was “inactive”.

In the case of `COc1ccc(-c2cc3ccc(OCc4nn[nH]n4)cc3oc2=O)cc1`, the Potency is 10 µM (active).

As to `COc1ccc(-c2nc3sc(CCNS(=O)(=O)c4ccc(F)c(C)c4)c(C)n3n2)cc1`, the Potency entry was “inactive”.

For `Cc1ccc(NC(=O)c2cccc(N(C)C)c2)cc1NC(=O)c1ccc(O)cc1`, the Potency is 12.6 µM (active).

Regarding `CN(c1nc2ccccc2n2c(-c3ccco3)nnc12)S(=O)(=O)c1ccccc1`, the Potency entry was “inactive”.

With `c1ccc(-c2noc(-c3cccs3)n2)nc1`, the Potency is 12.6 µM (active).

For `CCN(CC)S(=O)(=O)c1cc(C(=O)Nc2ccccn2)ccc1C`, the Potency is 10 µM (active).
